Several values for one entry are separate records, joined by “and”; a condition that tells them apart may be missing. Equal entries are not always repeated. Inconclusive results are not listed. Entries that show only a call come without a potency. Activity calls are given as the source filed them. Unless noted, calls follow the shape of the full dose curve.
How the values were obtained:
[1] = Cell Viability - MRC5 (AID 434); conditions: MRC5 lung fibroblast viability, qHTS;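 also: potency is read from the fitted curve at half-maximal effect; potency reflects cytotoxicity seen as loss of intracellular ATP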
Outline: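 qHTS cytotoxicity in human lung fibroblast MRC5 cells; 40 hr treatment, 37 °C; cellular ATP by luciferase luminescence; DMSO = 0%, 100 uM tamoxifen = 100% inhibition; Hill-fit AC50.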

[2] = molecular target: Mitogen-activated protein kinase 10 (Mus musculus) (UniProt Q61831); test: JNK3 AlphaScreen Assay (AID 530; active = well fitted curve in either direction with a large enough effect, not every such curve was filed as active;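 also: kinase came from lysate of stimulated human HepG2 cells; signal reports phosphorylation of biotinylated GST-cJun 1-79 at Ser73 with 10 µM ATP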); conditions: JNK3 lysate, c-Jun phosphorylation; series mostly up to 57.1 µM
Outline: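 Compound titrations were preincubated 15 minutes at room temperature with substrate, antibody and pre-activated JNK3-containing HepG2 lysate. Reactions were started with 10 uM ATP and stopped with EDTA-containing bead buffer for AlphaScreen detection.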

[3] = Cell Viability - N2a (AID 540; active = well fitted curve in the direction sought with a large enough effect; an effect the other way counts as inactive or inconclusive;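 also: cells exposed to compound for 40 h at 37 °C; nearly all actives have a fitted effect of over 45% in size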; also: potency is read from the fitted curve at half-maximal effect); conditions: N2a mouse neuroblastoma cell viability; activity change, negative = cytotoxicity: at 92.2 µM (top of the series)
Outline: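 Luminescent ATP signal (CellTiter-Glo, 20 min at room temperature) served as the viability read-out after N2a cells were treated with compounds for 40 hours at 37 °C. Concentration-response data were fitted to the Hill equation for AC50.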

[4] = Cell Viability - H-4-II-E (AID 543; active = well fitted curve in the direction sought with a large enough effect; an effect the other way counts as inactive or inconclusive; also: nearly all actives have a fitted effect of over 35% in size; also: potency is read from the fitted curve at half-maximal effect); conditions: H-4-II-E rat hepatoma viability; series mostly up to 92.2 µM
Outline: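 Luminescent ATP signal (CellTiter-Glo) served as the viability read-out, with cytotoxicity seen as a concentration-dependent ATP drop. Cells were treated for 40 hours in complete medium. AC50 values derive from Hill-equation modelling.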

[5] = MultiTox-Fluor Cytotoxicity Assay - LYMP1-002 - Dead Cells (AID 960; active = well fitted curve in the direction sought with a large enough effect; an effect the other way counts as inactive or inconclusive; also: nearly all actives have a fitted effect of over 60% in size); conditions: LYMP1-002 lymphoblastoid cells, dead-cell protease fluorescence; series mostly up to 46.1 µM
Outline: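 LYMP1-002 cells 2500/well; 5 hr 37 C pre-incubation; compound 16 hr 37 C; MultiTox-Fluor reagent 60 min RT; dead-cell fluor Ex/Em 485/520. Norm. to DMSO (0%) vs 15 uM tetraoctylammonium bromide (100%); Hill AC50.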

[6] = molecular target: Estrogen receptor (Homo sapiens) (UniProt P03372); test: qHTS assay for small molecule agonists of estrogen receptor alpha signaling (AID 588514); conditions: ER-alpha-UAS-bla HEK293, beta-lactamase ratio, 18 h; series mostly up to 76.8 µM; also: nearly all actives have a fitted effect of over 70% in size
Outline: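 Cells were plated at 5000/well, incubated 4 hrs at 37 C, dosed with compound titration series, incubated 18 hrs at 37 C, loaded with CCF4 dye for 2 hrs at RT, then fluorescence was read.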

[7] = molecular target: Bile acid receptor (Homo sapiens) (UniProt Q96RI1); test: qHTS assay for small molecule agonists of farnesoid X receptor signaling (AID 588527); conditions: HEK293T FXR-UAS-bla, beta-lactamase ratio, 16 h; stronger effect = higher value
Outline: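 FXR-UAS-bla HEK293T, 10% dialyzed FBS; cpds up to 92 uM titration, 16 h 37 C; CCF4 dye 2 h RT; fluorescence. Normalized to chenodeoxycholic acid 100 uM (100%) and DMSO (0%); Hill fit gives EC50, efficacy.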

[8] = molecular target: Glucocorticoid receptor (Homo sapiens) (UniProt P04150); test: qHTS assay for small molecule agonists of glucocorticoid receptor signaling (AID 588532; active = well fitted curve in the direction sought with a large enough effect in the signal ratio, with a control signal flat; the % refers to the signal ratio); conditions: HeLa MMTV-bla, beta-lactamase ratio, agonist, 18 h; stronger effect = higher value; percent of dexamethasone control, DMSO zero
Outline: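 Quantitative HTS using CellSensor MMTV-bla HeLa cells in charcoal/dextran-treated serum; compounds tested up to 92 uM. After 18 h at 37 C, CCF4 dye reported reporter induction.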

[9] = molecular target: Peroxisome proliferator-activated receptor delta (Homo sapiens) (UniProt Q03181); test: qHTS assay for small molecule agonists of peroxisome proliferator-activated receptor delta signaling (AID 588534); conditions: HEK293T PPARdelta-UAS-bla, beta-lactamase ratio, 18 h; series mostly up to 76.7 µM
Outline: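 Fluorescence from CCF4 substrate cleavage by beta-lactamase reporter, read 2 hrs at RT, measured agonist activity. Compounds were tested with 18 hrs exposure at 37 C. Concentration-response data fitted to Hill equation.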

[10] = qHTS assay for small molecule antagonists of peroxisome proliferator-activated receptor delta signaling (AID 588535; active = well fitted inhibition curve with a large enough effect in the signal ratio, with a control signal flat, not every such curve was filed as active; the % refers to the signal ratio;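 as to max response: cells co-treated with a PPAR-delta agonist as stimulator during compound exposure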); conditions: HEK293T PPARd-UAS-bla, beta-lactamase FRET ratio, 18 h; 460 nm channel
Outline: (§1)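 HEK293T PPAR-delta-UAS-bla cells, 4000/well, 2% charcoal/dextran FBS; 5 h 37 C; cpd titration; 18 h 37 C; CCF4 2 h RT; FI 460/530 nm; Hill fit → IC50, efficacy.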

[11] = molecular target: Peroxisome proliferator-activated receptor delta (Homo sapiens) (UniProt Q03181); test: as above; conditions: HEK293T PPARd-UAS-bla, beta-lactamase FRET ratio, 18 h; series mostly up to 76.7 µM
Outline: as §1

[12] = molecular target: Peroxisome proliferator-activated receptor gamma (Homo sapiens) (UniProt P37231); test: qHTS assay for small molecule agonists of peroxisome proliferator-activated receptor gamma signaling (AID 588536; active = well fitted curve in the direction sought with a large enough effect in the signal ratio, with a control signal flat, not every such curve was filed as active; the % refers to the signal ratio); conditions: HEK293 PPARg-UAS-bla, beta-lactamase ratio, 16 h, percent of rosiglitazone response, DMSO as zero; series mostly up to 76.7 µM
Outline: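 PPAR-gamma-UAS-bla HEK293 cells in medium with 1% charcoal/dextran-treated FBS were exposed to compounds for 16 h at 37 C. Beta-lactamase activity was read with CCF4 substrate (405 nm excitation, 460/530 nm emission).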

[13] = qHTS assay for small molecule agonists of the antioxidant response element (ARE) signaling pathway (AID 651741; active = well fitted activation curve with a large enough effect in the signal ratio; the % refers to the signal ratio; also: potency is read from the fitted curve at half-maximal effect); conditions: HepG2 ARE-bla reporter, beta-lactamase FRET ratio, 16 h; series mostly up to 96 µM
Outline: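 Quantitative HTS in HepG2 cells stably expressing an ARE-beta-lactamase reporter; 16 h compound exposure at 37 C, followed by 2 h room-temperature incubation with LiveBLAzer B/G FRET substrate and fluorescence measurement.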

[14] = qHTS assay for small molecule activators of the nuclear factor-kappa B (NF-kB) signaling pathway (AID 651749; active = well fitted activation curve with a large enough effect in the signal ratio; the % refers to the signal ratio); conditions: NF-kB-bla ME-180 cells, beta-lactamase FRET ratio, 16 h; stronger effect = higher value
Outline: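 Readout: beta-lactamase reporter driven by an NF-kB response element, detected fluorescently as loss of FRET. Cells were the ME-180 line, treated 16 hr at 37C with pin-transferred compound.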

[15] = molecular target: Glucocorticoid receptor (Homo sapiens) (UniProt P04150); test: qHTS assay for small molecule antagonists of glucocorticoid receptor signaling (AID 588533; active = well fitted inhibition curve with a large enough effect in the signal ratio, with a control signal flat, not every such curve was filed as active; the % refers to the signal ratio;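 also: cells stimulated with 2 nM dexamethasone as agonist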); conditions: HeLa MMTV-bla, GRE beta-lactamase ratio, antagonist mode, 18 h; series mostly up to 76.8 µM
Outline: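 Antagonist-mode qHTS: compound titrations added to GRE-bla HeLa cells, then dexamethasone 2 nM final; 18 h, 37 C. CCF4 FRET fluorescence normalized to dexamethasone and DMSO; IC50 from Hill fit.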

[16] = molecular target: Vitamin D3 receptor (Homo sapiens) (UniProt P11473); test: qHTS assay for small molecule agonists of vitamin D receptor signaling (AID 588543); conditions: HEK293T VDR-UAS-bla, beta-lactamase ratio, 16 h; series mostly up to 76.8 µM
Outline: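 Measured: β-lactamase reporter activity (CCF4, 405 nm excitation, 460/530 nm emission) in HEK293T VDR-UAS-bla cells after 16 h compound exposure at 37 °C. Normalization against 50 nM 1α,25-dihydroxyvitamin D3 and DMSO; Hill-fit EC50.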

[17] = qHTS assay for small molecule antagonists of the retinoid-related orphan receptor gamma (ROR-gamma) signaling pathway - cell viability counter screen (AID 720652; active = well fitted curve in the direction sought with a large enough effect in the repeat runs; an effect the other way counts as inactive or inconclusive;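 also: compound exposure lasted 16 hr before ATP read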); conditions: RORgamma reporter cell line viability counter screen; series mostly up to 92.2 µM
Outline: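 Luminescence from CellTiter-Glo after 30 min at room temperature reported cellular ATP as the cytotoxicity measure. Cells were the CHO reporter line with doxycycline-induced ROR-gamma expression, exposed to compound for 16 hr at 37 C.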

[18] = molecular target: Vitamin D3 receptor (Homo sapiens) (UniProt P11473); test: qHTS assay for small molecule antagonists of vitamin D receptor signaling (AID 588541); conditions: HEK293T VDR-UAS-bla, beta-lactamase ratio, antagonist mode; series mostly up to 76.7 µM;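 also: receptor activated by calcitriol during compound treatment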
Outline: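 Antagonist-mode beta-lactamase reporter assay: HEK293T VDR-UAS-bla cells were exposed to titrated compound alongside 1-alpha,25-dihydroxyvitamin D3 at 3 nM final for 16 h. Values were normalized to the 50 nM agonist control and DMSO basal, with IC50 and efficacy from Hill equation fits.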

[19] = molecular target: Peroxisome proliferator-activated receptor gamma (Homo sapiens) (UniProt P37231); test: qHTS assay for small molecule antagonists of peroxisome proliferator-activated receptor gamma signaling (AID 588537; active = well fitted inhibition curve with a large enough effect in the signal ratio, with a control signal flat, not every such curve was filed as active; the % refers to the signal ratio;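 also: reporter cells co-stimulated with 50 nM rosiglitazone agonist during compound treatment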); conditions: HEK293 PPARg-UAS-bla, beta-lactamase ratio, antagonist mode; series mostly up to 76.8 µM
Outline: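 Antagonist mode, beta-lactamase reporter in HEK293; charcoal/dextran FBS 1%; 3000 cells/well, 37 C 6-6.5 h; cpd titration + rosiglitazone 50 nM final, 16 h 37 C; CCF4, 2 h RT; 460/530 nm; Hill fit → IC50, efficacy.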

[20] = Cell Viability - Hek293 (AID 427;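 active = compounds whose dose-response curve shows a full or clear partial loss of cell viability, called from curve shape rather than a numeric limit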;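 also: potency is read from the fitted curve at half-maximal effect; cells exposed to compound for 40 hours at 37 °C before reading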); conditions: qHTS
Outline: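 Luminescent ATP read-out (CellTiter-Glo, 20 min RT) after 40 hr compound exposure at 37 °C in complete medium. Signal normalized to DMSO (basal) and 100 uM tamoxifen (100% inhibition); concentration-response fitted with the standard Hill equation to give AC50.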

Chain of Estrogen receptor (Homo sapiens) (P03372 whole entry, looked up): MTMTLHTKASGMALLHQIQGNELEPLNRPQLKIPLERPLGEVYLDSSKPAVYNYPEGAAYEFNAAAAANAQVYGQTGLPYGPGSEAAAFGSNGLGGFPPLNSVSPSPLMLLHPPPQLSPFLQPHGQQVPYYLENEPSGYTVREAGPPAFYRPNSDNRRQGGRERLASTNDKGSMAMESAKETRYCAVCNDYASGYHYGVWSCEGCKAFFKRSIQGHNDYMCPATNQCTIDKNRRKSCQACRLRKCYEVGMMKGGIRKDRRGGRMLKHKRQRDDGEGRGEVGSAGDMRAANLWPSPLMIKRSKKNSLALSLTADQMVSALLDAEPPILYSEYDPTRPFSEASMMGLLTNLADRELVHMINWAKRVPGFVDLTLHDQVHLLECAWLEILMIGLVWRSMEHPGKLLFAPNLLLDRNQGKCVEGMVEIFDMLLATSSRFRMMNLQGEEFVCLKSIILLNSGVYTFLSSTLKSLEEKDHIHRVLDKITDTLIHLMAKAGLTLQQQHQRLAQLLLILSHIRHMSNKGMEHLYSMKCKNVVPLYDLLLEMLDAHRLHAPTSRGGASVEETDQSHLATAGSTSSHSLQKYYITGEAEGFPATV
Chain of Peroxisome proliferator-activated receptor delta (Homo sapiens) (Q03181 whole entry, looked up): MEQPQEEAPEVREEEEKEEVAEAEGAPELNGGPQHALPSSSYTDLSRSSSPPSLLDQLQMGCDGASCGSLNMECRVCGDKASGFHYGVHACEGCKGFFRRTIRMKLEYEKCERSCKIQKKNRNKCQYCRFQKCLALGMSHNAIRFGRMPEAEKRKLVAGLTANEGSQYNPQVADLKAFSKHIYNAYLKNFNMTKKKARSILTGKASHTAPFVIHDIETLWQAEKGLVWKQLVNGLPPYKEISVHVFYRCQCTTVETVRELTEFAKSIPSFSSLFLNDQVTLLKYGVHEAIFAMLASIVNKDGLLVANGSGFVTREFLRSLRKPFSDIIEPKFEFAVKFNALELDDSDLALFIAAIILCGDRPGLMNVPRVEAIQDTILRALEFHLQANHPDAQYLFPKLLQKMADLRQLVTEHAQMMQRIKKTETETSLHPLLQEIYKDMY
Chain of Vitamin D3 receptor (Homo sapiens) (P11473 whole entry, looked up): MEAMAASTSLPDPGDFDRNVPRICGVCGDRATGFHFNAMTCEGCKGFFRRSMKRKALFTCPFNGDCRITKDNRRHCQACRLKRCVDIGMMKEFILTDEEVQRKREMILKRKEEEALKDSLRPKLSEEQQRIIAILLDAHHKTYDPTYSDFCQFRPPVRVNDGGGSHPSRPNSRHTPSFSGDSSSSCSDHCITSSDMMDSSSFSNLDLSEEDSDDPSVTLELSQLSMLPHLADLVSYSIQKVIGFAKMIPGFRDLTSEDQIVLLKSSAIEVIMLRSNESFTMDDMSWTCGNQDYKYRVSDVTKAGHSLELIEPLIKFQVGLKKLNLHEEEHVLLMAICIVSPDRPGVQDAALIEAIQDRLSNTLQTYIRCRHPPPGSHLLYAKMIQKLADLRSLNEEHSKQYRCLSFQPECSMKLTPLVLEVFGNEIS
Chain of Glucocorticoid receptor (Homo sapiens) (P04150 whole entry, looked up): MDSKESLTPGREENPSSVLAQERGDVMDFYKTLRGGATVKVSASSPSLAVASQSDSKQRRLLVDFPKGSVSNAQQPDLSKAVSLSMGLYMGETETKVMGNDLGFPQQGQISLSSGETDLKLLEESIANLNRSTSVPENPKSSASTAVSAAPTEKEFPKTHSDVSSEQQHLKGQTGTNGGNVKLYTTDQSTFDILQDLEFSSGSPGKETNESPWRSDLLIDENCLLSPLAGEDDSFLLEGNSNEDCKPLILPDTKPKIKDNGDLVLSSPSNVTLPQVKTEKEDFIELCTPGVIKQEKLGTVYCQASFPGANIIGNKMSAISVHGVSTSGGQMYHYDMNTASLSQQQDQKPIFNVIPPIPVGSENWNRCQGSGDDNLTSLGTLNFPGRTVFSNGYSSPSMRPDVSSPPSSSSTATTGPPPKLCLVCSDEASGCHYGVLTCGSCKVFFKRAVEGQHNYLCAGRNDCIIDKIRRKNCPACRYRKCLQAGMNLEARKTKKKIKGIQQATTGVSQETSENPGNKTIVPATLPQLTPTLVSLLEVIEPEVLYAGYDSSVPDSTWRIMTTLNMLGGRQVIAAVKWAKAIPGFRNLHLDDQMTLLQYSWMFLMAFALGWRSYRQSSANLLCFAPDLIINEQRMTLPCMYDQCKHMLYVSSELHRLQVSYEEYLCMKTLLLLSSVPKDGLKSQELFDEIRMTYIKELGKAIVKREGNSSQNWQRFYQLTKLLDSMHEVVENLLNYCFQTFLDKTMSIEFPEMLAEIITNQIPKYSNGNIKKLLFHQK
Chain of Bile acid receptor (Homo sapiens) (Q96RI1 whole entry, looked up): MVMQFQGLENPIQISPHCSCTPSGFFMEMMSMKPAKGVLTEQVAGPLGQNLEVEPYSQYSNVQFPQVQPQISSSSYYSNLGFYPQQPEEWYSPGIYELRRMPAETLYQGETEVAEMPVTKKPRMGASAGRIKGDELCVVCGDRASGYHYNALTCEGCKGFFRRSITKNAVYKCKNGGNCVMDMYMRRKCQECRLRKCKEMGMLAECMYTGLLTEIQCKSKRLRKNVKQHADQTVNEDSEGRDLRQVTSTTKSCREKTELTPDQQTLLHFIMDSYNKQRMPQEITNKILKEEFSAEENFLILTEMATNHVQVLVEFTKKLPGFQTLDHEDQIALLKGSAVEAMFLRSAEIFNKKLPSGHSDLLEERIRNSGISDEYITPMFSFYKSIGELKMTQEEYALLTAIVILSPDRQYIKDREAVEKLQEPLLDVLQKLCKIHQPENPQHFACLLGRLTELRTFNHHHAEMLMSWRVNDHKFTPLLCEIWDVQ
Chain of Peroxisome proliferator-activated receptor gamma (Homo sapiens) (P37231 whole entry, looked up): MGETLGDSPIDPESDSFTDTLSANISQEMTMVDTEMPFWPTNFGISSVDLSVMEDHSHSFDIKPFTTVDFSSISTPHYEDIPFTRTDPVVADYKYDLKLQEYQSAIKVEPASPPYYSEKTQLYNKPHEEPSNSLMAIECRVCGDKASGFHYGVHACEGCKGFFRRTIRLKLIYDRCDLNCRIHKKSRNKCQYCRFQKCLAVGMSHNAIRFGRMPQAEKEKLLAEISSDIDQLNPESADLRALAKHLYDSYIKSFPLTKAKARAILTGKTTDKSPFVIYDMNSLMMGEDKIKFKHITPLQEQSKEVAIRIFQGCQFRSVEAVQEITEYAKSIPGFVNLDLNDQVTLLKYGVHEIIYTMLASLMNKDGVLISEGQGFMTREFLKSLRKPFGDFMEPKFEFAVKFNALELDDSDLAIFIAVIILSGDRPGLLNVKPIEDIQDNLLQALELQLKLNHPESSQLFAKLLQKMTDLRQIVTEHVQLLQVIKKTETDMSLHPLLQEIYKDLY

| Compound | Potency [1] | Potency [2] | Potency [3] | Potency [4] | Potency [5] | Potency [6] | activation [7] | activation [8] | outcome [9] | max response [10] | outcome [11] | outcome [12] | Potency [13] | activation [14] | outcome [15] | outcome [16] | Potency [17] | outcome [18] | Potency [19] | Potency [20] |
| --- | --- | --- | --- | --- | --- | --- | --- | --- | --- | --- | --- | --- | --- | --- | --- | --- | --- | --- | --- | --- |
| Cc1cccc(C)c1N | > 92 µM (inactive) | inactive | inactive | inactive | inactive | inactive | -1.75% (inactive) | 0.219% (inactive) | inactive | 17.3% | inactive | inactive | inactive | -1.09% (inactive) |  |  |  |  |  |  |
| O=C(O)c1cc(Cl)ccc1Cl | > 92 µM (inactive) | inactive | inactive | inactive |  |  | -1.21% (inactive) | -4.37% (inactive) | inactive | 35.4% | inactive |  | inactive |  | inactive | inactive | inactive |  |  |  |
| O=[N+]([O-])c1c(Cl)c(Cl)c(Cl)c(Cl)c1Cl | > 92 µM (inactive) | inactive | inactive | inactive |  | inactive |  | -3.84% (inactive) and -0.795% (inactive) | inactive | 0.973% | inactive |  | 37.6 µM (active) and 24.3 µM (active) | -2.45% (inactive) and -1.33% (inactive) | inactive | inactive |  | inactive |  |  |
| Nc1ccc([N+](=O)[O-])cc1[N+](=O)[O-] | > 92 µM (inactive) | inactive |  | 20 µM (active) |  | inactive |  |  | inactive |  |  | inactive |  | -1.37% (inactive) | inactive | inactive | inactive | inactive | inactive |  |
| Cl/C=C/Cl | > 92 µM (inactive) | inactive | inactive |  |  | inactive |  | -4.99% (inactive) |  | -19.1% | inactive |  | inactive | -1.04% (inactive) | inactive | inactive | inactive | inactive |  |  |
| c1ccc(Nc2ccc(Nc3ccccc3)cc2)cc1 |  |  | 15.8 µM (active) | 7.94 µM (active) |  |  | -1.54% (inactive) |  | inactive | 91.4% | inactive |  |  |  |  | inactive | inactive |  |  | > 92 µM (inactive) |
| Nc1c(Cl)cc([N+](=O)[O-])cc1Cl |  | inactive |  |  | inactive | inactive | -3.3% (inactive) and 0.0652% (inactive) | -0.898% (inactive) | inactive | 8.87% and 11.4% | inactive | inactive |  |  | inactive |  | inactive | inactive | inactive | > 92 µM (inactive) |
| Oc1cc(Cl)ccc1Cl | > 92 µM (inactive) | inactive | inactive | inactive | inactive |  |  | 0.0862% (inactive) and 2.52% (inactive) | inactive | 32.2% and -9.59% | inactive | inactive | inactive |  | inactive | inactive | inactive | inactive | inactive |  |
| CN=C=O | > 92 µM (inactive) | inactive | inactive |  | inactive |  |  |  | inactive | 61.5% | inactive |  | inactive |  |  |  | inactive |  |  |  |
| CCCCC(=O)Cl | > 92 µM (inactive) | inactive | inactive | inactive |  |  | 3.38% (inactive) |  |  | 20% | inactive |  |  | -1.31% (inactive) | inactive | inactive | inactive | inactive |  |  |
| Nc1ccc(Oc2ccc(N)cc2)cc1 | > 92 µM (inactive) | inactive |  |  |  |  |  | -1.85% (inactive) and -6.36% (inactive) |  | 31.7% | inactive | inactive | inactive | 0.532% (inactive) and -1.89% (inactive) | inactive |  |  |  |  |  |
| CCCCCc1cc(O)cc(O)c1 | > 92 µM (inactive) | inactive | inactive | inactive |  |  | 2.26% (inactive) |  | inactive |  |  | inactive | 42.2 µM (active) |  |  | inactive |  |  |  |  |
| CC(C)CC(C)N (stereo not given) | > 92 µM (inactive) | inactive | inactive | inactive | inactive | inactive |  |  | inactive | -20.2% | inactive | inactive |  |  | inactive |  | inactive |  | inactive |  |
| FC(Cl)(Cl)Cl | > 92 µM (inactive) | inactive | inactive | inactive |  |  | -3.19% (inactive) | 0.534% (inactive) |  |  |  | inactive | inactive |  | inactive |  |  |  | inactive |  |
| N#CC(O)c1ccccc1 (stereo not given) |  |  |  | inactive | inactive |  | -0.559% (inactive) | -0.987% (inactive) | inactive | 6.88% | inactive |  | inactive | 0.595% (inactive) | inactive | inactive | inactive |  | inactive | > 92 µM (inactive) |
| CN(C)C(=O)Nc1cccc(C(F)(F)F)c1 | > 92 µM (inactive) |  | inactive | inactive | inactive |  |  |  | inactive | -0.756% and 6.11% | inactive | inactive | inactive | 0.0409% (inactive) and 1.96% (inactive) |  | inactive | inactive | inactive | inactive |  |
